Growth inhibition data for 38 compounds are collected here from PubChem BioAssay (NCI).

This is part of a sample that, as a whole, favours compounds with a hit. Of some 79,000 tested, about 15% had one in any assay. Calls of active or inactive are those of the source. No stated cut-off is given here; in the data, active means growth inhibition above about 70%; inactive means the rest.

The first test is described as follows: NCI Yeast Anticancer Drug Screen. Data for the rad50 strain (AID 155).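 Further: 0% = growth of vehicle-only cultures of the same strain.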 Conditions: S. cerevisiae rad50 strain growth inhibition; at 50.0 µM; hits give high values. In outline: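 Cells are treated with compound, grown, and their growth is then scored against vehicle-only cultures of the same repair-deficient yeast strain.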
In the case of `O=C1c2ccccc2C(=O)N1/N=C/c1ccc2c(c1)OCO2`, the growth inhibition is 22.5% (inactive).
Same read-out and setting: as for `CC(C)c1nc(-c2ccccc2)c(-c2ccccc2)[nH]1`, the figure is 43.2% (inactive); as for `Cc1ccccc1NC(=S)Nc1ccccn1`, 22% (inactive); as for `CCCCCCCCCCCCOc1ccc(C)cc1`, 5.45% (inactive).
The same measure, in the same setting: the figure for `CCC(=O)N/N=C/C=N/NC(=O)c1ccncc1` is -30.7% (inactive); for `O=[N+]([O-])c1ccc2nc3c4ccccc4c4ccccc4c3nc2c1` it is 53.1% (inactive).
In the case of `O=C(O)/C=C/C(=O)Nc1cc(Cl)c(Cl)cc1Cl`, the growth inhibition is -11.3% (inactive).
As for `N#C/C(=C/c1ccc(O)c(O)c1)C(N)=O`, the growth inhibition was 23.6% (inactive).
In the case of `CSc1sc2cc([N+](=O)[O-])ccc2[n+]1C`, the growth inhibition is -0.4% (inactive).
In the case of `Cn1/c(=N/Sc2nnnn2-c2ccccc2)sc2ccccc21`, the growth inhibition was 13.6% (inactive).
For `COC(=O)c1cc(NC(=O)CC(=O)c2cccc(N)c2)cc(C(=O)OC)c1`, the growth inhibition is -3.8% (inactive).
The same measure, in the same setting: as for `C[N+](C)(C)CN1C(=O)c2ccccc2C1=O`, the figure is -11.9% (inactive).
Consider `O=C(O)c1cc(N=Nc2ccccc2)ccc1O`, for which the growth inhibition is -19.1% (inactive).
Regarding `Cc1c(Cl)cccc1NCN1C(=O)c2ccccc2C1=O`, the growth inhibition was 9.65% (inactive).
With `N#C/C(=C\c1ccc(-c2ccccc2)cc1)C(N)=O`, the growth inhibition is 32% (inactive).
Regarding `O=C1Nc2ccccc2CCc2ccccc21`, the growth inhibition was -18.1% (inactive).
Regarding `NC(=O)c1ccccc1OCC(O)CO` (centres undefined), the growth inhibition was -7.6% (inactive).
`N#CC1(c2ccc(Cl)cc2)CCCC1`: the growth inhibition is -15.3% (inactive).

A further test in a line: NCI Yeast Anticancer Drug Screen. Data for the mec2-1 strain (AID 157). Conditions: S. cerevisiae mec2-1 strain, at 50.0 µM, hits give high values. In outline: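 Strain: mec2-1 (DNA repair/cell cycle alteration). Compound exposure, then growth measured; inhibition expressed relative to vehicle.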
Turning to `COC(CN(C)CC(OC)OC)OC`, the growth inhibition is -20.9% (inactive).
With `CC(=O)NS(=O)(=O)c1ccc2sc(C)nc2c1`, the growth inhibition is -22.6% (inactive).
On the same count and under the same terms, the figure for `Cc1ccc(N2C(=O)CC(Sc3ccccc3N)C2=O)cc1` (centres undefined) is -17.4% (inactive); for `O=C(CN1CCOCC1)Nc1cccc(C(F)(F)F)c1` it is -31.4% (inactive).
Regarding `CCC(=O)CC1CCCC(CC(=O)CC)N1C` (centres undefined), the growth inhibition is -2.55% (inactive).
On to `O=C(CC(CC(=O)c1ccccc1)c1ccco1)c1ccccc1`, for which the growth inhibition is -17.2% (inactive).
For the compound `Cc1nc2c(Cl)cc(Cl)c(Cl)c2s1`, the growth inhibition is 5.15% (inactive).
For `Cc1ccc(CNc2ccc(I)cc2)cc1`, the growth inhibition was 37.9% (inactive).
For `O=c1oc(/C=C/c2ccccc2)nc2cc(Cl)ccc12`, the growth inhibition is 10.1% (inactive).
Still for that read-out and setting: the figure for `CC(=O)CCN(Cc1ccccc1)Cc1ccccc1` is -1.95% (inactive).
With `COc1ccc(-c2cc(=O)c3c(O)cccc3o2)cc1`, the growth inhibition was -37.1% (inactive).
Still for that read-out and setting: the figure for `CC1CCN(c2ccc([N+](=O)[O-])cc2[N+](=O)[O-])CC1` is 3.85% (inactive); for `O=C(NC(CO)C(O)c1ccc([N+](=O)[O-])cc1)C(Cl)Cl` (centres undefined) it is -35.6% (inactive); for `Cc1cc(C)cc(NC(=O)c2ccccc2N)c1` it is -27.9% (inactive).
Still for that read-out and setting: the figure for `COc1cc(/C=C(/C#N)C(N)=O)ccc1O` is -35% (inactive); for `Nc1ccc(I)cc1Cl` it is 4.5% (inactive).
For `CC[n+]1c(C)n(Cc2ccc(C(=O)O)cc2)c2cc(F)ccc21`, the growth inhibition was -14.7% (inactive).
On the same count and under the same terms, the figure for `COc1ccc(C(C#N)N2CCCC2)cc1` (centres undefined) is -37.9% (inactive); for `S=C(S)NC1CCCCCCCCCCC1` it is 23.8% (inactive).
Regarding `CCOc1ccc(NC(=O)C2CCC(C)(C(=O)O)C2(C)C)cc1` (centres undefined), the growth inhibition was 0.35% (inactive).
In the case of `O=C1c2ccccc2C(=O)N1/N=C/c1ccc2c(c1)OCO2`, the growth inhibition was 10.2% (inactive).
Turning to `CC(C)c1nc(-c2ccccc2)c(-c2ccccc2)[nH]1`, the growth inhibition is 13.1% (inactive).
As to `Cc1ccccc1NC(=S)Nc1ccccn1`, the growth inhibition is -0.3% (inactive).
On to `CCCCCCCCCCCCOc1ccc(C)cc1`, for which the growth inhibition is -25% (inactive).
On to `CCC(=O)N/N=C/C=N/NC(=O)c1ccncc1`, for which the growth inhibition was -31.8% (inactive).
For the compound `O=[N+]([O-])c1ccc2nc3c4ccccc4c4ccccc4c3nc2c1`, the growth inhibition is -1.1% (inactive).
For the compound `O=C(O)/C=C/C(=O)Nc1cc(Cl)c(Cl)cc1Cl`, the growth inhibition is -3.25% (inactive).
Consider `N#C/C(=C/c1ccc(O)c(O)c1)C(N)=O`, for which the growth inhibition was -4.15% (inactive).
Turning to `CSc1sc2cc([N+](=O)[O-])ccc2[n+]1C`, the growth inhibition was -7.6% (inactive).
As to `Cn1/c(=N/Sc2nnnn2-c2ccccc2)sc2ccccc21`, the growth inhibition was -13.9% (inactive).
In the case of `COC(=O)c1cc(NC(=O)CC(=O)c2cccc(N)c2)cc(C(=O)OC)c1`, the growth inhibition was -12.8% (inactive).
As for `C[N+](C)(C)CN1C(=O)c2ccccc2C1=O`, the growth inhibition was -29.2% (inactive).
Turning to `O=C(O)c1cc(N=Nc2ccccc2)ccc1O`, the growth inhibition is -12.7% (inactive).
With `Cc1c(Cl)cccc1NCN1C(=O)c2ccccc2C1=O`, the growth inhibition is -6.6% (inactive).
With `N#C/C(=C\c1ccc(-c2ccccc2)cc1)C(N)=O`, the growth inhibition is 8.6% (inactive).
In the case of `O=C1Nc2ccccc2CCc2ccccc21`, the growth inhibition was -34.3% (inactive).
As for `NC(=O)c1ccccc1OCC(O)CO` (centres undefined), the growth inhibition was -24.4% (inactive).
Turning to `N#CC1(c2ccc(Cl)cc2)CCCC1`, the growth inhibition was -44% (inactive).

A further test can be described thus: NCI Yeast Anticancer Drug Screen. Data for the mlh1 rad18 strain (AID 175). Conditions: S. cerevisiae mlh1 rad18 strain growth inhibition; at 50.0 µM; hits give high values. The method, boiled down: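 Read-out is yeast growth inhibition, calculated against vehicle-only controls. The compound was applied to a strain engineered with DNA damage repair alterations.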
In the case of `COC(CN(C)CC(OC)OC)OC`, the growth inhibition is -11.8% (inactive).
With `CC(=O)NS(=O)(=O)c1ccc2sc(C)nc2c1`, the growth inhibition is -27.7% (inactive).
On the same count and under the same terms, the figure for `Cc1ccc(N2C(=O)CC(Sc3ccccc3N)C2=O)cc1` (centres undefined) is -9.3% (inactive).
`O=C(CN1CCOCC1)Nc1cccc(C(F)(F)F)c1`: the growth inhibition was -35.4% (inactive).
Turning to `CCC(=O)CC1CCCC(CC(=O)CC)N1C` (centres undefined), the growth inhibition is 17.6% (inactive).
For `O=C(CC(CC(=O)c1ccccc1)c1ccco1)c1ccccc1`, the growth inhibition is -8.65% (inactive).
`Cc1nc2c(Cl)cc(Cl)c(Cl)c2s1`: the growth inhibition was 51.1% (inactive).
Regarding `Cc1ccc(CNc2ccc(I)cc2)cc1`, the growth inhibition is 33.9% (inactive).
Turning to `O=c1oc(/C=C/c2ccccc2)nc2cc(Cl)ccc12`, the growth inhibition was 10.4% (inactive).
With `CC(=O)CCN(Cc1ccccc1)Cc1ccccc1`, the growth inhibition is 22.4% (inactive).
Same read-out and setting: the figure for `COc1ccc(-c2cc(=O)c3c(O)cccc3o2)cc1` is -1.35% (inactive); for `CC1CCN(c2ccc([N+](=O)[O-])cc2[N+](=O)[O-])CC1` it is 25.6% (inactive).
`O=C(NC(CO)C(O)c1ccc([N+](=O)[O-])cc1)C(Cl)Cl` (centres undefined): the growth inhibition was -19.5% (inactive).
`Cc1cc(C)cc(NC(=O)c2ccccc2N)c1`: the growth inhibition was -4.6% (inactive).
`COc1cc(/C=C(/C#N)C(N)=O)ccc1O`: the growth inhibition is -54.9% (inactive).
On the same count and under the same terms, the figure for `Nc1ccc(I)cc1Cl` is 24.4% (inactive); for `CC[n+]1c(C)n(Cc2ccc(C(=O)O)cc2)c2cc(F)ccc21` it is 27.9% (inactive).
Regarding `COc1ccc(C(C#N)N2CCCC2)cc1` (centres undefined), the growth inhibition is -9.75% (inactive).
With `S=C(S)NC1CCCCCCCCCCC1`, the growth inhibition was 39% (inactive).
Same read-out and setting: the figure for `CCOc1ccc(NC(=O)C2CCC(C)(C(=O)O)C2(C)C)cc1` (centres undefined) is -0.8% (inactive); for `O=C1c2ccccc2C(=O)N1/N=C/c1ccc2c(c1)OCO2` it is 18.4% (inactive); for `CC(C)c1nc(-c2ccccc2)c(-c2ccccc2)[nH]1` it is 54.7% (inactive).
Consider `Cc1ccccc1NC(=S)Nc1ccccn1`, for which the growth inhibition was 10.3% (inactive).
For `CCCCCCCCCCCCOc1ccc(C)cc1`, the growth inhibition was 5.3% (inactive).
Same read-out and setting: as for `CCC(=O)N/N=C/C=N/NC(=O)c1ccncc1`, the figure is -7.25% (inactive); as for `O=[N+]([O-])c1ccc2nc3c4ccccc4c4ccccc4c3nc2c1`, 3.65% (inactive).
Consider `O=C(O)/C=C/C(=O)Nc1cc(Cl)c(Cl)cc1Cl`, for which the growth inhibition is -10.9% (inactive).
As to `N#C/C(=C/c1ccc(O)c(O)c1)C(N)=O`, the growth inhibition was 17.1% (inactive).
As to `CSc1sc2cc([N+](=O)[O-])ccc2[n+]1C`, the growth inhibition was 55.4% (inactive).
For the compound `Cn1/c(=N/Sc2nnnn2-c2ccccc2)sc2ccccc21`, the growth inhibition is 29.9% (inactive).
On to `COC(=O)c1cc(NC(=O)CC(=O)c2cccc(N)c2)cc(C(=O)OC)c1`, for which the growth inhibition is 8.4% (inactive).
For the compound `C[N+](C)(C)CN1C(=O)c2ccccc2C1=O`, the growth inhibition is -4.8% (inactive).
The same measure, in the same setting: as for `O=C(O)c1cc(N=Nc2ccccc2)ccc1O`, the figure is -23.8% (inactive); as for `Cc1c(Cl)cccc1NCN1C(=O)c2ccccc2C1=O`, 31.5% (inactive); as for `N#C/C(=C\c1ccc(-c2ccccc2)cc1)C(N)=O`, 27.6% (inactive).
Take `O=C1Nc2ccccc2CCc2ccccc21`: the growth inhibition is -7.2% (inactive).
Same read-out and setting: as for `NC(=O)c1ccccc1OCC(O)CO` (centres undefined), the figure is 26.1% (inactive); as for `N#CC1(c2ccc(Cl)cc2)CCCC1`, -14.8% (inactive).
